Here are results for one sequence from publication PMC7862700, “An all-to-all approach to the identification of sequence-specific readers for epigenetic DNA modifications on cytosine”.

What all share (test): DAPPL (digital affinity profiling via proximity ligation, sequencing); 10 mM Tris-HCl pH 7.5, 50 mM NaCl, 1 mM DTT, 4% glycerol, room temperature, 30 min; GST-TFs on glutathione beads, 16-mer random dsDNA library, 0.1% formaldehyde crosslink after washing; high values mean tight binding
The target of test [1] is T1, FEV (Homo sapiens, UniProt Q99581 1-238).
T1 sequence: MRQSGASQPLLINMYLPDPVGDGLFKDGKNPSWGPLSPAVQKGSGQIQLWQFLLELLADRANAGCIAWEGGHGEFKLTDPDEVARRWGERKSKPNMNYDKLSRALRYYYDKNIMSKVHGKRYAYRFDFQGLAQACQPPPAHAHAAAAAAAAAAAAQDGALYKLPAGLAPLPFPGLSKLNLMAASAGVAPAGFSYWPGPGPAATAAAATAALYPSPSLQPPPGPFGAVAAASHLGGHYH
Particulars: protein: recombinant; tags: N-terminal GST; dsDNA, one strand shown. Put shortly:
(§1)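 Each value of binding signal is a hexamer's read frequency for a factor divided by the same hexamer's frequency in the tag-only sample. Barcoded, bead-captured GST fusions of human transcription factors made in yeast were pooled with that sample and incubated with 200 nmole of a random double-stranded 16-mer DNA library in Tris/NaCl/DTT/glycerol buffer at room temperature for 30 min. Washing, 0.1% formaldehyde crosslinking, proximity ligation, PCR and Illumina NextSeq500 sequencing followed.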

Test [2] has as its target ETV5 (Homo sapiens, UniProt P41161 1-510). The conditions noted are these: protein: recombinant; tags: N-terminal GST; dsDNA, one strand shown. Summed up:
as §1

Test [3] has as its target HSF1 (Homo sapiens, UniProt Q00613 1-529). Particulars: protein: recombinant; tags: N-terminal GST; chain copies: 3; dsDNA, one strand shown. Put shortly: as §1
The target in test [4] is T2, SPIC (Homo sapiens, UniProt Q8N5J4 1-248).
T2 sequence: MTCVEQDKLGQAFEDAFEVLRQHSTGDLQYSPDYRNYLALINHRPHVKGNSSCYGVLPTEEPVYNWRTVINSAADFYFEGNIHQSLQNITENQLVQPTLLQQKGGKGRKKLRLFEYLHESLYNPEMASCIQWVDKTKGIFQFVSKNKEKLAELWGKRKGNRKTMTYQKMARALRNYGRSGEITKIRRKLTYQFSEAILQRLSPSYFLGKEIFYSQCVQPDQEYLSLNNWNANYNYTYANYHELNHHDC
Particulars: protein: recombinant; tags: N-terminal GST; dsDNA, one strand shown. Summed up:
as §1

Test [5] deals with ELF4 (Homo sapiens, UniProt Q99607 1-663). Particulars: protein: recombinant; tags: N-terminal GST; dsDNA, one strand shown. Put shortly: as §1
The target of test [6] is T3, ELK4 (Homo sapiens, UniProt P28324-2 1-405).
T3 sequence: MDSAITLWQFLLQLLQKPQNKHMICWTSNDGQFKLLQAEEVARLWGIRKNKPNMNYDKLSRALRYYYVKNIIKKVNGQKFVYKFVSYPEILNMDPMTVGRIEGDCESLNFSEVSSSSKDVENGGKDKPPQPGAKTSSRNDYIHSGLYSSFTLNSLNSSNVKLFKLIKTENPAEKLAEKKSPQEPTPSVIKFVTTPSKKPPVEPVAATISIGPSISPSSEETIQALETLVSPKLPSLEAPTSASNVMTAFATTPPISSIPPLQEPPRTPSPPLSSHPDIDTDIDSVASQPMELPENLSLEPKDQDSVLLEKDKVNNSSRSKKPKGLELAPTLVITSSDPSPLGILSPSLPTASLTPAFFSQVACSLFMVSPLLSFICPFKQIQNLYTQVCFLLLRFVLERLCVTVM
Particulars: protein: recombinant; tags: N-terminal GST; dsDNA, one strand shown. Summed up:
as §1

Test [7] addresses T4, ETV2 (Homo sapiens, UniProt O00321 1-342).
T4 sequence: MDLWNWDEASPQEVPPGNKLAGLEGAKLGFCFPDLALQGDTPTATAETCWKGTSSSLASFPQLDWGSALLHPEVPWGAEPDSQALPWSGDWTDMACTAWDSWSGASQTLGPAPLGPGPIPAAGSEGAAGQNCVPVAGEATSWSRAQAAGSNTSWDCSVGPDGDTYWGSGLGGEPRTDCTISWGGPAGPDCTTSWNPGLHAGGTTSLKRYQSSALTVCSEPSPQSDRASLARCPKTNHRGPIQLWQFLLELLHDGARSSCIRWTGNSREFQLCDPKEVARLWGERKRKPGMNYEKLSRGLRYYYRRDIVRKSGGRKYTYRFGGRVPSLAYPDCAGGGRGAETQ
Particulars: protein: recombinant; tags: N-terminal GST; dsDNA, one strand shown. Put shortly: as §1

Test [8] addresses T5, ELF3 (Homo sapiens, UniProt P78545 1-371).
T5 sequence: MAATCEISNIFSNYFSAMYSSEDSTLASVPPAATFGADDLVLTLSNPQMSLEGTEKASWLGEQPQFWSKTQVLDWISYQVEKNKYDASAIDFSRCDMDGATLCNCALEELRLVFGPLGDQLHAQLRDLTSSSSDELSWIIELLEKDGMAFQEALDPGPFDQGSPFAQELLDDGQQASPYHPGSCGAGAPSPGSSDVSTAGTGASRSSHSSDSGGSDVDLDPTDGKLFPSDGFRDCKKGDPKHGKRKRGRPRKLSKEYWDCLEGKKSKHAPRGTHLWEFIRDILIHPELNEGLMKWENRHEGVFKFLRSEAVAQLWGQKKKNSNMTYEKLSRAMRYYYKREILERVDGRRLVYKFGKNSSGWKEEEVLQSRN
The conditions noted are these: protein: recombinant; tags: N-terminal GST; dsDNA, one strand shown. Put shortly: as §1

Test [9] concerns the target CRX (Homo sapiens, UniProt O43186 1-299). The conditions noted are these: protein: recombinant; tags: N-terminal GST; dsDNA, one strand shown. Put shortly:
as §1

Test [10] concerns the target ETV1 (Homo sapiens, UniProt P50549 1-477). The conditions noted are these: protein: recombinant; tags: N-terminal GST; dsDNA, one strand shown. Put shortly:
as §1

Test [11] addresses T6, ERF (Homo sapiens, UniProt P50548 1-548).
T6 sequence: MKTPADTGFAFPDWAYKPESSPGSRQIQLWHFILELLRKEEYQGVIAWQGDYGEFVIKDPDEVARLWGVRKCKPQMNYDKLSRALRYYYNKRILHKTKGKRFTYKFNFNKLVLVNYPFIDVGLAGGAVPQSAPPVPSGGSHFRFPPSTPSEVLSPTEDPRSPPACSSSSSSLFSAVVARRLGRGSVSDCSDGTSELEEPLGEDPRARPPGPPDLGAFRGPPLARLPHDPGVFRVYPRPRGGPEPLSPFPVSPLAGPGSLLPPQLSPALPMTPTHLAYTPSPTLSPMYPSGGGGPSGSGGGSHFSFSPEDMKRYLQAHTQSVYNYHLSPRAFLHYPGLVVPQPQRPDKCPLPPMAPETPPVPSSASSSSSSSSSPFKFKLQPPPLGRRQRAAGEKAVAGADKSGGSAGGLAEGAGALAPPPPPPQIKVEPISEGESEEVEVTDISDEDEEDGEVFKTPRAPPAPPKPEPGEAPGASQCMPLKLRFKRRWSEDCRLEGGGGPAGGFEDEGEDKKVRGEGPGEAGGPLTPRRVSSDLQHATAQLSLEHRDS
The conditions noted are these: protein: recombinant; tags: N-terminal GST; dsDNA, one strand shown. Put shortly: as §1

Test [12] deals with T7, ETV3L (Homo sapiens, UniProt Q6ZN32 1-361).
T7 sequence: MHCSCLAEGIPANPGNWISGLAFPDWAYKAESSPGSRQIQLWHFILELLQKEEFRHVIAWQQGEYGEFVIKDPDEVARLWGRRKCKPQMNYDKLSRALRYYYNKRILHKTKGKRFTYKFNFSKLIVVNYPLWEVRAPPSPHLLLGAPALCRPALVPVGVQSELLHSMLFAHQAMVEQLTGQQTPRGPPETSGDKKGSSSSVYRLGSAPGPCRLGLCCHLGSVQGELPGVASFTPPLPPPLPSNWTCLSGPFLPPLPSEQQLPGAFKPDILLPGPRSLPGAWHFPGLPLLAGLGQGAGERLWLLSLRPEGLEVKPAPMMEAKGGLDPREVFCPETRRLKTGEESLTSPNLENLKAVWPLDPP
The conditions noted are these: protein: recombinant; tags: N-terminal GST; dsDNA, one strand shown. Summed up:
as §1

In test [13] the target is T8, ETS2 (Homo sapiens, UniProt P15036 1-469).
T8 sequence: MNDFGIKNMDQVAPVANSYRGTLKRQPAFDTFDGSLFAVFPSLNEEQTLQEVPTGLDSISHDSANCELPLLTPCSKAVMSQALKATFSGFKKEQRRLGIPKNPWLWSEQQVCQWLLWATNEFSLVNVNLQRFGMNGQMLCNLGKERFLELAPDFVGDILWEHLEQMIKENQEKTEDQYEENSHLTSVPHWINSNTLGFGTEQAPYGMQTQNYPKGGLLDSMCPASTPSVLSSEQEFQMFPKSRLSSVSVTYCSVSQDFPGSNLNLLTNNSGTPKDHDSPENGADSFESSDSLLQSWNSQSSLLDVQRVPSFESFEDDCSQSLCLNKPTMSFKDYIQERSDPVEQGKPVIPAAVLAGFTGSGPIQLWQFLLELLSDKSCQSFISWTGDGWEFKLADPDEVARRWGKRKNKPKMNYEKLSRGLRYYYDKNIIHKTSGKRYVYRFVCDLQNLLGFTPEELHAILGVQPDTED
The conditions noted are these: protein: recombinant; tags: N-terminal GST; dsDNA, one strand shown. Summed up: as §1

In test [14] the target is T9, SPDEF (Homo sapiens, UniProt O95238 1-335).
T9 sequence: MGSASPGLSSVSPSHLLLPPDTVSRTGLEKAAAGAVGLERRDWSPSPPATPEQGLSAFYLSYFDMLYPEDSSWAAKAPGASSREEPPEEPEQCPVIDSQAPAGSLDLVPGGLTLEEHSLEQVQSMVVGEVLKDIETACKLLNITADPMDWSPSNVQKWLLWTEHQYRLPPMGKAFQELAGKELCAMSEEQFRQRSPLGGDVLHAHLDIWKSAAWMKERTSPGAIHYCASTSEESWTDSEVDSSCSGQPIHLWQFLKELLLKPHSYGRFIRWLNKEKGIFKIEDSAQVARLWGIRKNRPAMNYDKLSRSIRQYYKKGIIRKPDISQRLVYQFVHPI
Particulars: protein: recombinant; tags: N-terminal GST; dsDNA, one strand shown. Summed up:
as §1

In test [15] the target is T10, ETV7 (Homo sapiens, UniProt Q9Y603 1-341).
T10 sequence: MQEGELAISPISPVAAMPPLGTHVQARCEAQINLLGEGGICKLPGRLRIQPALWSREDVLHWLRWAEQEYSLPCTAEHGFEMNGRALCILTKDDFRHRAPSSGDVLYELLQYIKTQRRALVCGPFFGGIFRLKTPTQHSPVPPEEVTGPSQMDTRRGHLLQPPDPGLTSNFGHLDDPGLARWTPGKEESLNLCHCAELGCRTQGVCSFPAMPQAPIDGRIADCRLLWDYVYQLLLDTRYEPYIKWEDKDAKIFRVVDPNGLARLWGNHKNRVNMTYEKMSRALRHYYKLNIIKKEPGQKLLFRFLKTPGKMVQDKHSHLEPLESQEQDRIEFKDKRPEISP
The conditions noted are these: protein: recombinant; tags: N-terminal GST; dsDNA, one strand shown. Put shortly: as §1

For test [16], the target named is T11, ELF5 (Homo sapiens, UniProt Q9UKW6-2 1-255).
T11 sequence: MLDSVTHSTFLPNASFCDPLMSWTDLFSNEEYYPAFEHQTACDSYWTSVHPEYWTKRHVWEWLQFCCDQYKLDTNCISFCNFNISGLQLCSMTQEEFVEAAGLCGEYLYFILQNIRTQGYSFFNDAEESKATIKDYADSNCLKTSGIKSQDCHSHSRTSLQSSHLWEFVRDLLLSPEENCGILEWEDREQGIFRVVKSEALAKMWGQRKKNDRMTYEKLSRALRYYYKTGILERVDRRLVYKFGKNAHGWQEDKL
The conditions noted are these: protein: recombinant; tags: N-terminal GST; dsDNA, one strand shown. Summed up:
as §1

Test [17] deals with T12, ETV3 (Homo sapiens, UniProt P41162-2 1-143).
T12 sequence: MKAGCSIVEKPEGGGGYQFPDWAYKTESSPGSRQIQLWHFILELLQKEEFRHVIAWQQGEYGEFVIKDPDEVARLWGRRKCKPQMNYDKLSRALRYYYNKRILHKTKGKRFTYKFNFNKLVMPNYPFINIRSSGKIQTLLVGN
Particulars: protein: recombinant; tags: N-terminal GST; dsDNA, one strand shown. Put shortly: as §1

For test [18], the target named is ETV6 (Homo sapiens, UniProt P41212 1-452). Particulars: protein: recombinant; tags: N-terminal GST; dsDNA, one strand shown. Summed up:
as §1

CRX, sequence (O43186 whole entry): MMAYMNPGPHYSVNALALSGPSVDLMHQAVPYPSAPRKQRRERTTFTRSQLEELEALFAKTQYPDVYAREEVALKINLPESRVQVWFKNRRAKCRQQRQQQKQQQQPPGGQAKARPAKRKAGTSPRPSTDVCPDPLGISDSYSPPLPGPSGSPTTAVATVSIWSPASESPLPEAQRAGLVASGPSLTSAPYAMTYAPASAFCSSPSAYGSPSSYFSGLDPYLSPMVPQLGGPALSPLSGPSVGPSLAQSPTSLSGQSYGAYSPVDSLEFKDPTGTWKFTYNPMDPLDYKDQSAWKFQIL
ELF4, sequence (Q99607 whole entry): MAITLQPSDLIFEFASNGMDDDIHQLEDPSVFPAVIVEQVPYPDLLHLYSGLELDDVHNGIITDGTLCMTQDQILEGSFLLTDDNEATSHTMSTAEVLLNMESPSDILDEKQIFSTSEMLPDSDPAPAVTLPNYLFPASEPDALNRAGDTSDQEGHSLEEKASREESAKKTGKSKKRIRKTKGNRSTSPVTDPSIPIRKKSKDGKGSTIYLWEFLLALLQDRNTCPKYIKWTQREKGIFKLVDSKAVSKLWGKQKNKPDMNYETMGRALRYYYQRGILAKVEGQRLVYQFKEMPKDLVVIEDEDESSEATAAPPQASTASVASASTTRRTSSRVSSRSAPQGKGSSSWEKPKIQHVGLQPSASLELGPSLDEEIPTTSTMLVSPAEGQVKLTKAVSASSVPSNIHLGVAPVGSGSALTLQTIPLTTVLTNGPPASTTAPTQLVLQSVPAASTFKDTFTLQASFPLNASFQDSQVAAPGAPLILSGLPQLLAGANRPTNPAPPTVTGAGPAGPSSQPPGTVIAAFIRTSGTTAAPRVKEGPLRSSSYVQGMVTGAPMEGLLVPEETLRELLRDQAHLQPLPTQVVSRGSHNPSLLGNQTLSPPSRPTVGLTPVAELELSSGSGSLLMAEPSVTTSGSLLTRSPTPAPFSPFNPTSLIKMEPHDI
ETV5, sequence (P41161 whole entry): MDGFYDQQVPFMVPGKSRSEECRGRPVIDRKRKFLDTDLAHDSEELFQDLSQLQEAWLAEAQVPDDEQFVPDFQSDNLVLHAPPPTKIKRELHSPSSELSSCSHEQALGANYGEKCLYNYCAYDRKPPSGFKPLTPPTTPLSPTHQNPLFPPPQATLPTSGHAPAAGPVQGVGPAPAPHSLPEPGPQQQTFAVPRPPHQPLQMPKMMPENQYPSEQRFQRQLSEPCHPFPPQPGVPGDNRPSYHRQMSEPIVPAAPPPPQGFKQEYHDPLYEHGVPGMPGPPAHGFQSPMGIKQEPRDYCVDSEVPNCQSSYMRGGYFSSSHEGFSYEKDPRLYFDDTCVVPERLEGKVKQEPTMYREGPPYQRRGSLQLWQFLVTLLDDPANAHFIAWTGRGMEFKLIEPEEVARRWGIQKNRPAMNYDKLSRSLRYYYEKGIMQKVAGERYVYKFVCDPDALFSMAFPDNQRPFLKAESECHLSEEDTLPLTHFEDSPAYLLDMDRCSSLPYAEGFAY
HSF1, sequence (Q00613 whole entry): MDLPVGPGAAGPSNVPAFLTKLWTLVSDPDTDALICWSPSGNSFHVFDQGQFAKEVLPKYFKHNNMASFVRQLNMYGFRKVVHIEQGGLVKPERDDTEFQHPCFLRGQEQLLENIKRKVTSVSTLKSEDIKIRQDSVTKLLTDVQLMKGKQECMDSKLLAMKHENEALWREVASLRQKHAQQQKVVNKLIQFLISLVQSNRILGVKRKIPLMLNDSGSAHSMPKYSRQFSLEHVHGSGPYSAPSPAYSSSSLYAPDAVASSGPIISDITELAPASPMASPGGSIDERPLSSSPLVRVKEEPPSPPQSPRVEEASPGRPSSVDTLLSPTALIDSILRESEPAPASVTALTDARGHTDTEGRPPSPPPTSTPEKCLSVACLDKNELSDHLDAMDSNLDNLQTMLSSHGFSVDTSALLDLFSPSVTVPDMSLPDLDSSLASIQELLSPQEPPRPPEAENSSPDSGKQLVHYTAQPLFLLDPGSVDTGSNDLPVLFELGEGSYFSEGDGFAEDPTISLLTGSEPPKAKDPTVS
ETV1, sequence (P50549 whole entry): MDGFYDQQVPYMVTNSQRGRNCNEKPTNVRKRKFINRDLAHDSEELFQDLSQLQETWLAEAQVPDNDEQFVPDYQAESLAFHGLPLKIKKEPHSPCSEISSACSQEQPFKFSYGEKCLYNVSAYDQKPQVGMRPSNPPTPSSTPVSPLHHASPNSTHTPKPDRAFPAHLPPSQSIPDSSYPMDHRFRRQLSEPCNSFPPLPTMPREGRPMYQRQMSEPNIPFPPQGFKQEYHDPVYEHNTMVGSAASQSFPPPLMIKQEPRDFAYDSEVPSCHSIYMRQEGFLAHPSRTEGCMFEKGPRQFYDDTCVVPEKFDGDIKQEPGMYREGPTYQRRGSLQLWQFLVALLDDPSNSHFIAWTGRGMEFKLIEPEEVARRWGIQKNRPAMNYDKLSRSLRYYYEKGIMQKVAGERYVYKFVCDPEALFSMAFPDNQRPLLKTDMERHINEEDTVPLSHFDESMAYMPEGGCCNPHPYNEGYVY
ETV6, sequence (P41212 whole entry): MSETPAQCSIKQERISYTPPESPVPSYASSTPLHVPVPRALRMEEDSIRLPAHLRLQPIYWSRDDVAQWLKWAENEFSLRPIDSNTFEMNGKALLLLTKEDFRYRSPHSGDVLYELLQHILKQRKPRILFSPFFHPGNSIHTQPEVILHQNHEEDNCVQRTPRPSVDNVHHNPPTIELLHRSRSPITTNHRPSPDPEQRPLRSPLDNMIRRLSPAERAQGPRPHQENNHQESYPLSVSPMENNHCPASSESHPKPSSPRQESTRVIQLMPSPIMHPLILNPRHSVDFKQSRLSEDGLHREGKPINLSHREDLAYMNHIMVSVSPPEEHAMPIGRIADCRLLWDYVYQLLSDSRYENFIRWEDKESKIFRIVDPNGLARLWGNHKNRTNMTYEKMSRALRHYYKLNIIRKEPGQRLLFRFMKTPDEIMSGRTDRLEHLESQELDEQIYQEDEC

For CTCAAC, the binding signal in test [1] is 1.32 fold enrichment (6-mer frequency, TF over GST control); in [2], 1.3 fold enrichment (6-mer frequency, TF over GST control); in test [3], 1.1 fold enrichment (6-mer frequency, TF over GST control); in test [4], 1.36 fold enrichment (6-mer frequency, TF over GST control); in test [5], 1.3 fold enrichment (6-mer frequency, TF over GST control); in test [6], 1.18 fold enrichment (6-mer frequency, TF over GST control). In addition, the binding signal was 1.29 fold enrichment (6-mer frequency, TF over GST control) in [7]; 1.19 fold enrichment (6-mer frequency, TF over GST control) in test [8]; 1.13 fold enrichment (6-mer frequency, TF over GST control) in test [9]; 1.24 fold enrichment (6-mer frequency, TF over GST control) in test [10]; 1.15 fold enrichment (6-mer frequency, TF over GST control) in test [11]; 1.41 fold enrichment (6-mer frequency, TF over GST control) in test [12]. Also, the binding signal is 1.27 fold enrichment (6-mer frequency, TF over GST control) in [13]; 1.24 fold enrichment (6-mer frequency, TF over GST control) in test [14]; 1.11 fold enrichment (6-mer frequency, TF over GST control) in [15]; 1.16 fold enrichment (6-mer frequency, TF over GST control) in [16]; 1.28 fold enrichment (6-mer frequency, TF over GST control) in test [17]; 1.24 fold enrichment (6-mer frequency, TF over GST control) in test [18].
